CHX counter – counter-screen hit for Shiga toxin inhibitors, cycloheximide; max response, %; cell reporter, cycloheximide protein synthesis inhibition counterscreen; 300,000 compounds, 12% hits; AID 2314; in the data active = max response mostly above about 13%, no sharp cut-off; inactive = mostly below about 14%; also: read at 38.3 µM for the half of the compounds with a filed dose
HCMV inh – inhibitors of human cytomegalovirus | HFF cells, HCMV-luciferase reporter, 72 h; active compounds read low | activity change, negative = inhibition, % at 57.5 µM | 410,000 compounds, 4.5% hits; in the data active = activity change below about -60%; inconclusive = no clear call, values can overlap the other calls; inactive = above about -39%
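Inhibition of viral replication was scored as loss of reporter luminescence in HFFs infected with HCMV-luciferase (MOI 1 PFU/cell) for 72 h; compounds tested at 2 doses, normalized to buffer and Salinomycin controls.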
Pf growth 48h – inhibits P. falciparum growth in the first generation, 48 h; 310,000 compounds, 5.9% hits; P. falciparum luciferase growth in erythrocytes, 48 h; Potency, µM (highest dose often 28.7 µM), usual class: inhibitors
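A one-generation exposure of luciferase-tagged malaria parasites in RPMI 1640/Albumax erythrocyte culture, 37 C and 5% CO2. Inhibition is inferred from decreased luminescence after adding detection reagent.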
Pf growth 96h – inhibits malaria parasite growth, 96 h | 320,000 compounds, 6.9% hits | P. falciparum luciferase reporter growth, 96 h | Potency, µM (doses to about 28.7 µM), most hits filed as inhibitors
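Parasite growth measured via integrated firefly luciferase reporter in P. falciparum. Infected erythrocytes at 2% hematocrit, 0.05% parasitemia final were treated 96 hours at 37 C under 5% CO2, and luminescence was read.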
Shiga toxin inh – blocks Shiga toxin action in Vero cells; 290,000 compounds, 9.2% hits; AID 2315; inhibition, % at 38.7 µM; Vero cells, Shiga toxin protein synthesis inhibition reporter; in the data active = inhibition mostly above about 28%, no sharp cut-off; inactive = mostly below about 43%
A number is an active result; . = inactive; ? = inconclusive; / = no result given; [ ] = remark or other dose. This is a sample that favours compounds with a hit; in the whole collection about 20% have one here. Unless noted, calls follow the shape of the dose curve; as a rule, active = well fitted inhibition curve with a large enough effect; inconclusive = small, poorly fitted or top-dose-only effect, or another doubt; inactive = no such curve, though single readings can be large or run the other way.

SMILES	CHX counter	HCMV inh	Pf growth 48h	Pf growth 96h	Shiga toxin inh
Cc1nc(-c2ccccc2)cc(N2CCCC2)n1	.	.	.	.	.
Cc1ccc(Nc2nc(CSc3n[nH]c(N)n3)cs2)cc1	31	.	.	.	66
CCN(CC)S(=O)(=O)c1ccc2nc(NC(=O)c3cccnc3)sc2c1	/	.	/	/	/
O=C(Nc1ccccc1F)N(Cc1ccc(F)cc1)Cc1nc2ccccc2c(=O)[nH]1	.	?	.	?	.
Cc1ccc(Cn2nnc3c(=O)[nH]c(C4CCN(C(=O)Cc5cccs5)CC4)nc32)cc1	.	.	.	?	.
CCOc1ccc(C2C=C(c3ccccc3)Nc3nnnn32)cc1 (stereo not drawn)	58	.	.	.	131
CN(C)c1ccc2cc(S(=O)(=O)O)cc(O)c2c1	/	-100.3	/	/	/
CC(=O)c1cccc(NC(=S)NC(=O)c2ccccc2C)c1	.	.	.	.	.
CC(C)C(NC=C1C(=O)OC(C)(C)OC1=O)C(=O)O (stereo not drawn)	.	.	.	/	.
Oc1ccc(CN2CCCCC2)nc1-c1ccccc1	.	.	0.52µM	?	.
c1ccc(CSc2nnc(-c3ccco3)o2)cc1	49	.	.	.	109
c1ccc(OCCN2CCN(Cc3nc(-c4ccc5c(c4)OCO5)no3)CC2)cc1	.	.	.	15µM	.
O=C(COc1ccc2c(c1)CCC2)N1CCc2ccccc21	43	.	/	.	98
CCCc1nc(SCc2cccnc2)c2c(=O)n(C)c(=O)n(C)c2n1	.	.	13.1µM	?	.
Cc1cccn2c(=O)c3cc(C(=O)NCC4CCCO4)c(=N)n(C4CCCCC4)c3nc12 (stereo not drawn)	.	.	?	1.3µM	.
O=C(CC(c1ccco1)S(=O)(=O)c1ccccc1)c1ccc(F)cc1 (stereo not drawn)	25.0	.	.	/	38.9
Cn1cnnc1SCC(=O)Nc1ccc(Cl)cc1	.	.	.	?	.
Cc1ccc(-c2nc3c(c(SCC(=O)Nc4ccccc4Cl)n2)Cc2c(CO)cnc(C)c2O3)cc1	/	.	/	/	/
COC(=O)CC1(C(=O)OC)Oc2ccc(Br)cc2C(=O)N1c1cc(Cl)cc(Cl)c1 (stereo not drawn)	.	.	5.22µM	9.28µM	.
S=C(Nc1ccc2nsnc2c1)N1CCCC1	45.8	.	?	.	88.7
O=c1[nH]nc(N=Nc2c(O)[nH]c3ccc(F)cc23)c(=O)[nH]1	/	.	/	/	/
CC(C)C(C(=O)NCc1ccco1)N(C(=O)CNS(=O)(=O)c1ccccc1)C1CCCC1 (stereo not drawn)	.	.	?	.	.
COc1cccc(-c2cc3nc(C)cc(N4CCN(C(=O)c5ccoc5)CC4)n3n2)c1	/	.	/	/	/
O=C(c1ccc2c(c1)N(Cc1ccccc1)C(=O)CS2)N1CCOCC1	.	.	.	13µM	.
Cc1nc2cc(-c3cccc(F)c3)nn2c(C)c1CCC(=O)NC(C)CCc1ccco1 (stereo not drawn)	.	/	/	10µM	.
SMILES	CHX counter	HCMV inh	Pf growth 48h	Pf growth 96h	Shiga toxin inh
Cc1ccc(CNC(=O)Cc2ccc(Br)cc2)cc1	.	.	.	.	.
CCOC(=O)Cc1ccc(-c2ccccc2)cc1	/	/	.	?	/
CCc1ccc(C(=O)NNC(=O)CCc2nc3ccccc3c(=O)[nH]2)cc1	/	.	.	.	/
COc1ccc(NC(=O)C2=C(C)Nc3ncnn3C2c2ccccn2)cc1 (stereo not drawn)	/	.	/	/	/
O=C(NC1CCN(Cc2ccccc2)CC1)c1cccc(S(=O)(=O)Nc2ccc(F)cc2)c1	/	-77.0	4.15µM	2.08µM	/
CC(=O)Nc1ccc(Oc2cc(NC(C)=O)cc([N+](=O)[O-])c2)cc1	.	.	.	.	.
CCOC(=O)NC1CCc2cc(OC)c(OC)c(OC)c2-c2ccc(SC)c(=O)cc21 (stereo not drawn)	/	-72.1	/	/	/
O=C(Nc1ccccc1C(=O)N/N=C/c1ccco1)c1ccc(Cl)cc1	19	.	.	?	76
Cc1ccc(OCC(=O)N2CCc3ccccc3C2)c(Br)c1	41.6	?	.	.	60.3
Cc1cc(C)cc(C(=O)Nc2nnc(SCC(=O)NCC3CCCO3)s2)c1 (stereo not drawn)	.	.	.	.	.
CC(=O)c1cnc(SCc2ccc(Cl)cc2)nc1C	.	.	.	.	.
CC(SC#N)C(=O)C12CC3CC(CC(C3)C1)C2 (stereo not drawn)	.	?	13µM	.	.
C/C(=N\Nc1nc(C)cc(=O)[nH]1)C1CC1	.	.	.	.	.
CSc1ccc(CCNC(=O)c2cccc3c2C(=O)N(C2CCCCC2)C3)cc1	.	/	?	10µM	.
COc1cccc(NC(=O)CSc2nc3ncc(Br)cc3[nH]2)c1	.	.	.	.	.
COc1cc(C2C(C(=O)Nc3ccccc3)=C(C)Nc3nnnn32)cc(OC)c1OC (stereo not drawn)	/	-106	/	/	/
CCOc1ccccc1NC(=O)CCCc1nc2ccccc2c(=O)[nH]1	.	-87	.	/	.
O=C(CSc1ncn[nH]1)Nc1ccc(OCc2ccccc2)cc1	34	?	.	.	145
CCc1ccc(C(=O)Cn2ccsc2=N)cc1	54	.	.	.	91
CCOC(=O)[C@@H]1[C@H]2COc3ccccc3[C@H]2N2C(=O)N(c3ccc(Cl)cc3)C(=O)[C@]12C	.	.	13µM	8.3µM	.
COc1cc(C(C(=O)NC2CCCC2)N(C(=O)Cc2cccs2)C2CC2)cc(OC)c1OC (stereo not drawn)	.	?	?	.	.
N#C/C(=C\c1ccc(-c2ccccc2C(=O)O)o1)c1nc2ccccc2[nH]1	.	.	/	?	.
C/C(CC(=O)Nc1ccc(N(C)C)cc1)=N\NC(=O)c1ccc(C(C)(C)C)cc1	.	.	.	4.1µM	.
CCCCNC(=S)Nc1ccc(-c2nc3ccc(C)cc3s2)cc1	65	.	.	.	51
CS(=O)(=O)c1ncc(Cl)c(C(=O)N(Cc2ccc(Cl)cc2)Cc2ccco2)n1	/	-107	/	/	/
SMILES	CHX counter	HCMV inh	Pf growth 48h	Pf growth 96h	Shiga toxin inh
CCCCN(C(=O)c1cc(CN2C(=O)c3ccccc3C2=O)ccc1OC)c1c(N)n(CC(C)C)c(=O)[nH]c1=O	/	.	/	/	/
N#CCC(=O)N1CCn2c1nc1ccccc12	.	.	.	.	.
CC(C)N1CCc2c(sc(NC(=O)c3ccc(S(=O)(=O)N4CCc5ccccc54)cc3)c2C(N)=O)C1	.	/	4.15µM	7.38µM	.
CC(C)c1nc2ccc(C(=O)NCc3ccccc3Br)cc2o1	/	.	/	/	/
COc1ccccc1NC(=O)CSc1nnc(CCNC(=O)c2ccc(C)cc2)n1C	15	.	?	.	.
COc1ccc(N2CCN(Cc3nnc(-c4cccc(Br)c4)o3)CC2)cc1	/	.	/	/	/
CCS(=O)(=O)c1ncc(Cl)c(C(=O)NCc2ccccc2)n1	/	-100	/	/	/
CC(=O)C1(O)Cc2c(O)c3c(c(O)c2C(OC2CC(N)C(O)C(C)O2)C1)C(=O)c1c(O)cccc1C3=O (stereo not drawn)	/	/	1.5µM	0.85µM	/
